# Test results published in PubChem BioAssay (NCATS).
# Unmarked numbers belong to inactive results. Records with an inconclusive call do not appear. Entries that show only a call come without a potency. Active and inactive are the calls of the source. Unless noted, the call rests on the fitted dose curve; in most records, active means well fitted curve in the direction sought with a large enough effect; inconclusive means small, poorly fitted or top-dose-only effect, or another doubt; inactive means no such curve, though single readings can be large; an effect the other way counts as inactive or inconclusive.
# How the values were obtained:
# [1] = target: Lysosomal acid glucosylceramidase (Homo sapiens) (UniProt P04062); test: Glucocerebrosidase-p2 (AID 348; in the data active means potency below about 10 µM; further: potency means the concentration at half of the fitted maximal effect); settings: purified GBA, blue fluorogenic substrate, 40 min
# Chain of Lysosomal acid glucosylceramidase (Homo sapiens) (P04062 whole entry, looked up): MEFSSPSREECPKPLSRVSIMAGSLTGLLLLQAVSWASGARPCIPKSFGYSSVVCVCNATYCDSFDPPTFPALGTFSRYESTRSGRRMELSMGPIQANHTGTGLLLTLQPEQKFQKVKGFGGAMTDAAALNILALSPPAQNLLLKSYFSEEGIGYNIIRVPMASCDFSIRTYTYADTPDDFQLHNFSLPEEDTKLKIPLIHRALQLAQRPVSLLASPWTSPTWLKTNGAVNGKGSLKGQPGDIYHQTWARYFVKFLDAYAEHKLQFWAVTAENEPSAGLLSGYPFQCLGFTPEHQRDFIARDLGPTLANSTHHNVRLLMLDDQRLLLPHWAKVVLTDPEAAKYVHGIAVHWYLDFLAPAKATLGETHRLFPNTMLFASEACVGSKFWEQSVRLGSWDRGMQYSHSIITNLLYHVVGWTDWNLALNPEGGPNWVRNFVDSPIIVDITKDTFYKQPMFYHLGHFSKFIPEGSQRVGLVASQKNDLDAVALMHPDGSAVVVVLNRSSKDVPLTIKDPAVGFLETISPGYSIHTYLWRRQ
# In short: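 Normal human glucocerebrosidase (0.2 nM) with blue fluorogenic substrate (80 uM final) in citrate/phosphate pH 5.9 with 10mM sodium taurocholate, 0.01% tween-20; 40 min RT, NaOH/glycine stop; fluorescence Ex 365/Em 440; AC50 from a titration from 0.6 nM upwards.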
# [2] = Stat Signaling Pathway (AID 446; active means well fitted curve in either direction with a large enough effect, not every such curve was filed as active;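 further: ME-180 cervical cancer cells given 40 pM IL-6 alongside compound; SIE-controlled beta-lactamase reporter measured as 460/530 nm FRET emission ratio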); settings: ME-180 (cervical carcinoma) SIE beta-lactamase reporter, IL-6 stimulated, 5 h; at 7.69 µM (top of the series) unless noted
# In short: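 Normalization used AC90 stimulation (300 pM IL-6) and AC90 inhibition (125 nM pan-JAK inhibitor at 40 pM IL-6). The underlying signal is SIE-driven beta-lactamase in ME-180 cells after 5 h IL-6 exposure with compound.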
# [3] = target: Glucocorticoid receptor (Homo sapiens) (UniProt P04150); test: GR-GFP Redistribution (AID 450;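 active means compounds whose dose series gives a full or clear partial fitted curve of increased nuclear translocation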; further: potency means the concentration at half of the fitted maximal effect); settings: U2OS GR-GFP nuclear translocation, laser cytometry, 2 h
# Chain of Glucocorticoid receptor (Homo sapiens) (P04150 whole entry, looked up, the tested form may be a part): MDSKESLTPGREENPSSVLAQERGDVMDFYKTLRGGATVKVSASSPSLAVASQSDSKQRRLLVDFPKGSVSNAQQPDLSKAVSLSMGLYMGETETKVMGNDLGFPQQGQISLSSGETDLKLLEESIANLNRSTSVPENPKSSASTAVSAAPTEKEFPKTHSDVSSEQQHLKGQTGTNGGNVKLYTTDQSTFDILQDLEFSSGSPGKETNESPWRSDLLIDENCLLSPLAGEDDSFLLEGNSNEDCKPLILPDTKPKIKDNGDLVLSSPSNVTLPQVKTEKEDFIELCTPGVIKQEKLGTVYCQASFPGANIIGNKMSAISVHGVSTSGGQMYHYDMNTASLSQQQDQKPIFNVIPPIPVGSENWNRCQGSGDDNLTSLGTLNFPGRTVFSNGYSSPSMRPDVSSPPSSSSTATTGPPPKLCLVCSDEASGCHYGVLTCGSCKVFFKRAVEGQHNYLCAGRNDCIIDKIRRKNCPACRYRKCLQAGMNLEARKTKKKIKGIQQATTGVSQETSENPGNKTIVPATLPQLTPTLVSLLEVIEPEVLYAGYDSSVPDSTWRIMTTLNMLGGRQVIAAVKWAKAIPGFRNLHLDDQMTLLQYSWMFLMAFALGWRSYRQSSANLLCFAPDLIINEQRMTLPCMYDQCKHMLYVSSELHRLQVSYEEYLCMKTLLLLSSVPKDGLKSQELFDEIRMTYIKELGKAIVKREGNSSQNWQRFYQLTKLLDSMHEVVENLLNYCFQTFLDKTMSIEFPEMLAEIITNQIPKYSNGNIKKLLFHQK
# [4] = target: Glucocorticoid receptor (Homo sapiens) (UniProt P04150); test: GR-EFC Redistribution (AID 451; calls by dose curve; further: potency means the concentration at half of the fitted maximal effect); settings: CHO-K1 GR-EFC translocation, beta-gal luminescence, 2 h
# In short: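 CHO-K1 cells expressing nuclear EA and GR-ED fragments of b-gal; compounds titrated up to 46 uM final, 2 h at 37 C. GR nuclear translocation read as complemented b-gal luminescence after 1 h RT detection.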
# [5] = target: Mitogen-activated protein kinase 10 (Mus musculus) (UniProt Q61831); test: JNK3 AlphaScreen Assay (AID 530; active means well fitted curve in either direction with a large enough effect, not every such curve was filed as active;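 further: kinase came from lysate of stimulated human HepG2 cells; signal reports phosphorylation of biotinylated GST-cJun 1-79 at Ser73 with 10 µM ATP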); settings: JNK3 lysate, c-Jun phosphorylation; series mostly up to 11.4 µM
# In short: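 HepG2 lysate (IL-1b/TNFa pre-activated) + biotin-GST-cJun 1-79 + anti-pSer73 cJun; cpd titration, 15 min RT; ATP 10 uM start; Tris pH 7.6, MgCl2, DTT, vanadate; beads in EDTA buffer; AlphaScreen.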
# [6] = target: 3',5'-cyclic-AMP phosphodiesterase 4B (Homo sapiens) (UniProt Q07343); test: qHTS Assay for Inhibitors of PDE-IV (AID 607; active means well fitted activation curve with a large enough effect in the main read-out, with a control signal flat, not every such curve was filed as active); settings: HEK293 ACTOne CNG channel cells, membrane potential fluorescence; series mostly up to 22.9 µM
# Chain of 3',5'-cyclic-AMP phosphodiesterase 4B (Homo sapiens) (Q07343 whole entry, looked up): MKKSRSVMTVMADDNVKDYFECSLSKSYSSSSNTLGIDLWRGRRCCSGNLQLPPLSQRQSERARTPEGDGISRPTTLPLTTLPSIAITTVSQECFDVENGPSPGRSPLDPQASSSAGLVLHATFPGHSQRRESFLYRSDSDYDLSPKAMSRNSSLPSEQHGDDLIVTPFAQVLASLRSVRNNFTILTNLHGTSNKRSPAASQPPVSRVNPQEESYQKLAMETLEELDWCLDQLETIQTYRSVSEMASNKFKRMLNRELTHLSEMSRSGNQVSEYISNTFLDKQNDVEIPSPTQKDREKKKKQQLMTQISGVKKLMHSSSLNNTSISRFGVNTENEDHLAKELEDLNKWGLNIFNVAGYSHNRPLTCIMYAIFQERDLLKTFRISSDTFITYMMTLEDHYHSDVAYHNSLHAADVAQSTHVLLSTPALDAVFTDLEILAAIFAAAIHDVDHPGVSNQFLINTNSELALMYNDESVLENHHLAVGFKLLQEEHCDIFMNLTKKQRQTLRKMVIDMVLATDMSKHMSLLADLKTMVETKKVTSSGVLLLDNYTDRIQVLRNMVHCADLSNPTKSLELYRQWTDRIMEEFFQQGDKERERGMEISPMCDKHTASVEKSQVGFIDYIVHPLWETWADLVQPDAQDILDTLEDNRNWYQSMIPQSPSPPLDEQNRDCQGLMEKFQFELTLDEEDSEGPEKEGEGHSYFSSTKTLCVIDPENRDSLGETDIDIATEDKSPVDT
# In short: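 HEK293 ACTOne cells with CNG channel (1000/well), endogenous PDE4; membrane potential dye, compounds up to 22.9 uM final. Fluorescence Ex 535/Em 590; RO 20-1724 (100 uM final) as reference.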
# [7] = target: ATP-dependent 6-phosphofructokinase (Trypanosoma brucei brucei) (UniProt O15648); test: qHTS Assay to Find Inhibitors of T. brucei phosphofructokinase: hit validation (AID 492961);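 further: luminescence reports ADP formed as PFK phosphorylates fructose-6-phosphate with ATP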; settings: T. brucei PFK, ADP-Glo luminescence; series mostly up to 51.4 µM
# Chain of ATP-dependent 6-phosphofructokinase (Trypanosoma brucei brucei) (O15648 whole entry, looked up): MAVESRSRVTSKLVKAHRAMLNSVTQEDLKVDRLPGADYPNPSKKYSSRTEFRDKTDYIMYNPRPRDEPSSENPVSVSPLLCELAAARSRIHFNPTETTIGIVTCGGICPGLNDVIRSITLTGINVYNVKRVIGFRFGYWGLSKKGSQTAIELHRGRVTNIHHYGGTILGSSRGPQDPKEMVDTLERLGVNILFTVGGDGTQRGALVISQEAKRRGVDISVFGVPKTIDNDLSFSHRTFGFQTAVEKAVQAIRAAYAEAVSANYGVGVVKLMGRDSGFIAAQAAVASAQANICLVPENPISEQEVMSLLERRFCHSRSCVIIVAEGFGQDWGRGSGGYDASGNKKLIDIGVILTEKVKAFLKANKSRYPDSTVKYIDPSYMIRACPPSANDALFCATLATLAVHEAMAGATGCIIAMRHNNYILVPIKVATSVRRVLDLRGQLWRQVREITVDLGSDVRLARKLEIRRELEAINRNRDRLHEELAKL
# In short: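 Compounds titrated; %activity normalized to 0x and 1x enzyme controls, curve-fitted. Readout: ADP-Glo luminescence after 45 min room-temperature reaction of 1.25 nM PFK, 0.1 mM ATP, 0.5 mM F6P, pH 8.0.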
# [8] = target: Luciferin 4-monooxygenase (Photinus pyralis) (UniProt P08659); test: Biochemical firefly luciferase enzyme assay for NPC (AID 624030);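 further: purified P. pyralis luciferase at 10 nM with luciferin and ATP substrate; nearly all actives have a fitted effect of over 70% in size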; settings: purified P. pyralis luciferase, luminescence, 5 min; series mostly up to 58.6 µM
# Chain of Luciferin 4-monooxygenase (Photinus pyralis) (P08659 whole entry, looked up): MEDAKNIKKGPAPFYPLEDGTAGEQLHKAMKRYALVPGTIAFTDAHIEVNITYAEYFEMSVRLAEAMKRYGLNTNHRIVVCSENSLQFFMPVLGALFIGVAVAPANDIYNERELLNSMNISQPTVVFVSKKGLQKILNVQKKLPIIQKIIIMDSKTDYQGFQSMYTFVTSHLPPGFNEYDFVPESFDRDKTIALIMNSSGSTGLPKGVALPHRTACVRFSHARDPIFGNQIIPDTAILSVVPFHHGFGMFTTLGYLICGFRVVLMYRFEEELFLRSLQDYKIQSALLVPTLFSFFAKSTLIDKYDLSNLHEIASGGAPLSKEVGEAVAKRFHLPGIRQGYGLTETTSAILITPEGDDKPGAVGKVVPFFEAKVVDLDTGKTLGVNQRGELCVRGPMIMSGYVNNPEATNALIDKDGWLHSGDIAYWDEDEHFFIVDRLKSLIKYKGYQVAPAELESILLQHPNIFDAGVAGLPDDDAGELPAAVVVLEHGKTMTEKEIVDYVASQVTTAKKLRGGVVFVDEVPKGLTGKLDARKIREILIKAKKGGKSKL
# In short: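 Purified P. pyralis luciferase at 10 nM in 50 mM Tris Acetate (final), luminescence read within 5 minutes of enzyme addition to compounds. Activity normalised to PTC124 versus DMSO; concentration-response curves classed by r2, magnitude and activity.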
# [9] = S16 Schwann cell viability assay (CellTiter-Glo assay) (AID 624031); settings: S16 rat Schwann cells viability, 24 h; series mostly up to 57.5 µM; further: potency means the concentration at half of the fitted maximal effect; nearly all actives have a fitted effect of over 70% in size
# In short: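 Luminescent ATP read-out (CellTiter-Glo) after 24 h compound exposure of native S16 rat Schwann cells at 37 °C. Signals were normalized between cell-free wells and DMSO-treated cells, set as 0% activity.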
# [10] = S16 Schwann cell PMP22 intronic element firefly luciferase assay (AID 624032); settings: S16 rat Schwann cells, PMP22 element FLuc, 24 h; series mostly up to 57.5 µM; further: nearly all actives have a fitted effect of over 30% in size
# In short: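 Rat S16 Schwann cells stably carrying firefly luciferase driven by a PMP22 intronic element, in 10% FBS, treated 24 h at 37 C. ONE-Glo luminescence normalized to PTC124 control and DMSO (0%); curves classed by r2, magnitude and activity.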
# [11] = S16 Schwann cell PMP22 intronic element beta-lactamase assay (AID 624044; calls by dose curve; further: nearly all actives have a fitted effect of over 15% in size); settings: S16 rat Schwann cells, PMP22 element beta-lactamase FRET, 24 h; series mostly up to 38.3 µM
# In short: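 Beta-lactamase reporter under a PMP22 intronic regulatory element in stable S16 rat Schwann cells; 24 h compound exposure. 460 nm blue signal normalized between DMSO (0%) and potassium clavulanate, with 535 nm FRET tracking viability; curves classed by r2 and response.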
# [12] = qHTS profiling for inhibitors of Plasmodium falciparum proliferation (AID 504749); further: nearly all actives have a fitted effect of over 60% in size; further: potency means the concentration at half of the fitted maximal effect; settings: P. falciparum in erythrocytes, SYBR Green DNA, 72 h, at 28.7 µM (top of the series)
# In short: (§1)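 SYBR Green fluorescence (ex 485 nm, em 535 nm) reports parasite DNA after 72 h compound exposure of infected red cells at 0.3% parasitemia, 2.5% hematocrit; signal normalized to 0.29 uM artemisinin and vehicle wells.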
# 7G8 = test: as above; settings: P. falciparum in erythrocytes, SYBR Green DNA, 72 h; series mostly up to 28.7 µM
# In short: as §1
# ATS189 = test: as above; settings: P. falciparum in erythrocytes, SYBR Green DNA, 72 h; series mostly up to 28.7 µM
# In short: as §1
# CP185 = test: as above; settings: P. falciparum in erythrocytes, SYBR Green DNA, 72 h; series mostly up to 28.7 µM
# In short: as §1
# CP192 = test: as above; settings: P. falciparum in erythrocytes, SYBR Green DNA, 72 h; series mostly up to 28.7 µM
# In short: as §1
# CP201 = test: as above; settings: P. falciparum in erythrocytes, SYBR Green DNA, 72 h; series mostly up to 28.7 µM
# In short: as §1
# CP238 = test: as above; settings: P. falciparum in erythrocytes, SYBR Green DNA, 72 h; series mostly up to 28.7 µM
# In short: as §1
# CP247 = test: as above; settings: P. falciparum in erythrocytes, SYBR Green DNA, 72 h; series mostly up to 28.7 µM
# In short: as §1
# CP252 = test: as above; settings: P. falciparum in erythrocytes, SYBR Green DNA, 72 h; series mostly up to 28.7 µM
# In short: as §1
# CP262 = test: as above; settings: P. falciparum in erythrocytes, SYBR Green DNA, 72 h; series mostly up to 28.7 µM
# In short: as §1
# CP265 = test: as above; settings: P. falciparum in erythrocytes, SYBR Green DNA, 72 h; series mostly up to 28.7 µM
# In short: as §1
# CP266 = test: as above; settings: P. falciparum in erythrocytes, SYBR Green DNA, 72 h; series mostly up to 28.7 µM
# In short: as §1
# CP315 = test: as above; settings: P. falciparum in erythrocytes, SYBR Green DNA, 72 h; series mostly up to 28.7 µM
# In short: as §1
# CP325 = test: as above; settings: P. falciparum in erythrocytes, SYBR Green DNA, 72 h; series mostly up to 28.7 µM
# In short: as §1
# CP329 = test: as above; settings: P. falciparum in erythrocytes, SYBR Green DNA, 72 h; series mostly up to 28.7 µM
# In short: as §1
# DFO2036 = test: as above; settings: P. falciparum in erythrocytes, SYBR Green DNA, 72 h; series mostly up to 28.7 µM
# In short: as §1
# DIV14 = test: as above; settings: P. falciparum in erythrocytes, SYBR Green DNA, 72 h; series mostly up to 28.7 µM
# In short: as §1
# DIV17 = test: as above; settings: P. falciparum in erythrocytes, SYBR Green DNA, 72 h; series mostly up to 28.7 µM
# In short: as §1
# GB4 = test: as above; settings: P. falciparum in erythrocytes, SYBR Green DNA, 72 h; series mostly up to 28.7 µM
# In short: as §1
# HB3 = test: as above; settings: P. falciparum in erythrocytes, SYBR Green DNA, 72 h; series mostly up to 28.7 µM
# In short: as §1
# ICS = test: as above; settings: P. falciparum in erythrocytes, SYBR Green DNA, 72 h; series mostly up to 28.7 µM
# In short: as §1
# N140 = test: as above; settings: P. falciparum in erythrocytes, SYBR Green DNA, 72 h; series mostly up to 28.7 µM
# In short: as §1
# P93_24 = test: as above; settings: P. falciparum in erythrocytes, SYBR Green DNA, 72 h; series mostly up to 28.7 µM
# In short: as §1
# PAD = test: as above; settings: P. falciparum in erythrocytes, SYBR Green DNA, 72 h; series mostly up to 28.7 µM
# In short: as §1
# PC15 = test: as above; settings: P. falciparum in erythrocytes, SYBR Green DNA, 72 h; series mostly up to 28.7 µM
# In short: as §1
# SC27B = test: as above; settings: P. falciparum in erythrocytes, SYBR Green DNA, 72 h; series mostly up to 28.7 µM
# In short: as §1
# W2 = test: as above; settings: P. falciparum in erythrocytes, SYBR Green DNA, 72 h; series mostly up to 28.7 µM
# In short: as §1
smiles,measurement,setting,value
CCc1ccc2c(c1)N(C[C@H](C)CN(C)C)c1ccccc1S2,Potency,[1],> 11.4 µM
same,"activity, negative = inhibition",[2],3.53%
same,Potency,[3],> 46 µM
same,Potency,[4],> 9.22 µM
same,Potency,[5],inactive
same,Potency,[6],inactive
same,outcome,[7],inactive
same,outcome,[8],inactive
same,Potency,[9],28.7 µM (active)
same,Potency,[10],inactive
same,outcome,[11],inactive
same,"activity, negative = inhibition",[12]; parasite line A,-23.4%
same,"activity, negative = inhibition",[12]; parasite line B,-17.5%
same,Potency,7G8,10 µM (active)
same,Potency,ATS189,inactive
same,Potency,CP185,inactive
same,Potency,CP192,inactive
same,Potency,CP201,inactive
same,Potency,CP238,inactive
same,Potency,CP247,inactive
same,Potency,CP252,inactive
same,Potency,CP262,inactive
same,Potency,CP265,inactive
same,Potency,CP266,inactive
same,Potency,CP315,inactive
same,Potency,CP325,inactive
same,Potency,CP329,inactive
same,Potency,DFO2036,inactive
same,Potency,DIV14,8.49 µM (active)
same,Potency,DIV17,6.01 µM (active)
same,Potency,GB4,7.57 µM (active)
same,Potency,HB3,inactive
same,Potency,ICS,7.94 µM (active)
same,Potency,N140,inactive
same,Potency,P93_24,7.94 µM (active)
same,Potency,PAD,inactive
same,Potency,PC15,inactive
same,Potency,SC27B,inactive
same,Potency,W2,7.57 µM (active)
